PubChem BioAssay AID2289 (National Center for Advancing Translational Sciences (NCATS), 2010)
Out of some 340,000 compounds screened, about 3,300 (0.97%) were called active. Inconclusive results (about 9%) are left out. Calls come from the whole dose curve; as a rule, active = well fitted inhibition curve with a large enough effect; inconclusive = small, poorly fitted or top-dose-only effect, or effect the other way; inactive = flat fitted curve, though single readings scatter. The list shows a part of the results.

Assay: qHTS Assay for Modulators of miRNAs and/or Inhibitors of miR-21; note: nearly all actives have a fitted effect of over 55% in size
Conditions: HeLa miR-21-FLuc reporter, luciferase luminescence, 48 h; actives lower the signal
Outline: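 HeLa cells stably expressing CMV-driven firefly luciferase with a downstream miR-21 binding sequence, endogenously expressing miR-21, were treated with titrations (up to about 40uM final) for 48 hours at 37 degree Celsius. Luciferase luminescence was read after lysis.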
Potency is the fitted concentration of half-maximal effect.

Potency, active:
C/C(=N\Nc1nncc2ccccc12)c1ccc(OCC(=O)N(C)C)cc1 4.65 µM
CCc1ccc2nc3n[nH]c(N)c3cc2c1 2.33 µM
COc1ccccc1C(=O)O/N=C(\N)c1ccccc1Cl 3.29 µM
COc1cc(OC)c(NC(=O)CCCn2nc(C)c3sc4ccccc4c3c2=O)cc1Cl 11.7 µM
Cc1nn(Cc2ccccc2)c(Cl)c1C(=O)NCCc1ccccc1 2.33 µM
COc1ccc(OCCSc2nc(N)cc(N)n2)cc1 3.29 µM
Nc1nn2cc(-c3ccccc3)nc2c2ccccc12 0.521 µM
Cc1nc(NC(=O)/C=C/c2ccccc2)sc1C(=O)N(C)C 13.1 µM
COc1cc2sc(NC(=O)c3ccco3)nc2cc1Cl 0.585 µM
Cc1nc2ccc(NC(=O)c3ccc(Br)o3)cc2s1 2.93 µM
N/C(Cc1ccc([N+](=O)[O-])cc1)=N\OC(=O)c1ccccc1F 16.5 µM
Cc1ccccc1-c1nnc(-c2cccs2)o1 6.56 µM
Cc1ccc2nc(-c3ccc(NC(=S)NC(=O)C(C)C)cc3)sc2c1 0.927 µM
CCn1nc(C)c(/C=N/NC(=O)Cc2ccc(Cl)cc2)c1C 11.7 µM
Cc1cccc(NC(=O)c2sc3nc(N)c(C#N)cc3c2N)c1 4.14 µM
S=C(N/N=C/c1ccc(Cl)cc1)N1CCOCC1 9.27 µM
Brc1c(CSc2nc3ccccc3s2)nc2ncccn12 3.29 µM
COCC(=O)n1nc(-c2ccco2)nc1NCc1ccccc1Cl 16.5 µM
Cc1cc2oc(C(=O)Nc3nonc3C)c(C)c2cc1C 0.656 µM
Cc1cc(C)n(-c2nnc(NC34CC5CC(CC(C5)C3)C4)nn2)n1 5.21 µM
c1ccc2sc(Nc3nc4cc5c(cc4s3)OCO5)nc2c1 3.69 µM
O=C(Nc1ccccc1F)c1ccc(Cn2cc(Cl)cn2)cc1 10.4 µM
CC(C)C1COC(c2cccc3ccccc23)=N1 (centres undefined) 6.56 µM
Cc1nn(Cc2c(F)c(F)c(F)c(F)c2F)c(C)c1NC(=O)c1cccc(COc2ccc(Cl)cc2)c1 7.36 µM
COc1ccc(-c2nc3ccc(NS(C)(=O)=O)cc3o2)cc1 1.17 µM
Cc1ccnc(NC(=O)c2cc3ccccc3oc2=O)c1 0.414 µM
CC(=O)c1cnc2cc(-c3ccc(C)cc3)nn2c1C 1.04 µM
CCn1c(SCC(=O)O)nnc1-c1ccccc1OC 3.29 µM
Cc1cccc(NC(=O)c2cc3ccccc3oc2=O)c1 0.329 µM
O=C1CCC(=O)N1c1ccc(-c2nc3ccccc3s2)cc1 0.521 µM
COc1ccccc1C(=O)N/N=C/c1cnc2ccccc2n1 11.7 µM
Cc1cc(OCc2cn3cccnc3n2)ccc1Cl 7.36 µM
COc1ccc(NC(=S)N/C(=N/CS(=O)(=O)c2ccccc2)c2ccccc2)cc1 5.21 µM
Nc1nc2ccc(NC(=O)c3ccco3)cc2s1 7.36 µM
Clc1cccc(Cl)c1C1=NOC(c2nnc(-c3ccccc3)o2)C1 (centres undefined) 13.1 µM
Brc1ccc(-c2ncc3ccccn23)cc1 7.36 µM
Cc1nc(-c2nc(-c3c(C(=O)NN)noc3C)cs2)cs1 4.14 µM
COc1ccc(NC(=O)CSc2nc(SC)ns2)c(OC)c1 2.07 µM
CCC(N=c1cc(-c2ccc(OC)cc2)oc2ccc(C)cc12)C(=O)O (centres undefined) 0.293 µM
O=C(N/N=C/c1ccc(Br)s1)c1ccco1 14.7 µM
Cc1cc(C(=O)COC(=O)c2ccco2)c(C)n1Cc1ccco1 4.65 µM
O=C(O)c1cnn(-c2nc(-c3ccc(Cl)cc3)cs2)c1C(F)(F)F 13.1 µM
CCN(C(=O)c1cc2c(=O)n3ccccc3nc2n1C)C1CCCCC1 11.7 µM
COc1ccc(/C=C2\Cc3ccccc3C2=O)cc1OC 14.7 µM
CCOC(=O)c1oc2ccc(/C=N/O)c(Cl)c2c1C 8.26 µM
O=C(Nc1ccc([N+](=O)[O-])cc1)c1ccccc1F 4.14 µM
CC(C)(C)c1ccc(/C=N/NC(=O)C2CCCC2)cc1 16.5 µM
O=C(O)c1cccc(N/N=C/c2cccnc2)c1 2.93 µM
Cc1cc2c([nH]c3ccccc32)c2c1OC(C)(C)C=C2 3.69 µM
COc1ccccc1C(=O)COC(=O)c1ccc(N(C)C)cc1 3.29 µM
COCCNC(=O)c1cc2oc3ccccc3c2n1C 14.7 µM
O=C(O)c1cnn(-c2nc(-c3ccc(F)cc3)cs2)c1C(F)(F)F 14.7 µM
CSc1nc2ccc(NC(=O)c3c(F)cccc3F)cc2s1 7.36 µM
CCOC(=O)c1sc2nc(-c3cccnc3)ccc2c1N 0.369 µM
CS(=O)c1ccccc1-c1nc(-c2ccc(Cl)cc2)no1 (centres undefined) 6.56 µM
Cc1ccc(-n2nnc(-c3ccnc4ccccc34)n2)cc1 1.85 µM
COc1ccc(C2=NN(C(=O)c3ccccc3C(=O)O)C(c3ccccc3O)C2)cc1 (centres undefined) 5.85 µM
CC(C)CC(=O)Nc1ccc2nn(-c3ccccc3)nc2c1 0.656 µM
CCn1nccc1C(=O)Nc1ccc(Cl)c(Cl)c1 8.26 µM
CC(=O)Nc1ccc(-c2nc3ccc(NC(C)=O)cc3o2)cc1 3.69 µM
Cc1cc(=O)oc2cc(NC(=O)c3ccccc3OC(F)F)ccc12 8.26 µM
CCOC(=O)NC(=O)CSc1nc(-c2ccc(C)c(C)c2)cn1-c1ccccc1 6.56 µM
COc1cccc(-c2ccc3c(N)c(C(=O)Nc4cc(F)ccc4F)sc3n2)c1 11.7 µM
Cc1ccc(-n2nnc(-c3cccnc3Cl)n2)cc1 0.521 µM
CN1CCSc2ccc(C(=O)Nc3ccc(Cl)cc3)cc21 1.04 µM
C/C(=N\NC(=O)c1sccc1C)c1cccnc1 4.14 µM
Cc1ccc(-c2cn(-c3ccccc3)c(SCC(=O)NC3CCS(=O)(=O)C3)n2)cc1C (centres undefined) 7.36 µM
O=C(CNC(=O)c1ccccc1F)N/N=C/c1ccc2c(c1)OCO2 18.5 µM
COC(=O)/C(=C/c1cccc([N+](=O)[O-])c1)NC(=O)c1ccc(OC)cc1 5.21 µM
